Data from PubChem BioAssay (Tox21).
A number with no mark means an inactive call. Inconclusive results are not listed. A call without a number means that no potency is given here. Activity calls are given as the source filed them. Unless noted, calls follow the shape of the dose curve; as a rule, active = well fitted curve in the direction sought with a large enough effect in the repeat runs; inconclusive = weak or mixed curves; inactive = no such curve, though single readings can be large; an effect the other way counts as inactive or inconclusive.

Legend:
[1] = qHTS assay for small molecule agonists of the p53 signaling pathway (AID 651631; calls by dose curve; also: nearly all actives have a fitted effect of over 15% in size; also: potency is read from the fitted curve at half-maximal effect)
Outline: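 Fluorescence intensity from cleaved LiveBLAzer B/G substrate (2 h, room temperature) served as the signal. Beforehand, HCT-116 reporter cells bearing p53 response elements were treated 16 h at 37 °C with DMSO-dissolved compounds.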

[2] = qHTS assay for small molecules that induce genotoxicity in human embryonic kidney cells expressing luciferase-tagged ATAD5 (AID 651632); also: nearly all actives have a fitted effect of over 15% in size
Outline: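 Luminescence read-out: after 16 hr compound exposure at 37C, ATAD5-luciferase HEK293T cells received Amplite, 30 min RT, then CCD imaging. A rise in signal marks genotoxic stress.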

[3] = qHTS assay for small molecule agonists of the p53 signaling pathway - cell viability (AID 651633; calls by dose curve; also: nearly all actives have a fitted effect of over 30% in size; also: potency is read from the fitted curve at half-maximal effect)
Outline: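 Viability counter-read: CellTiter-Glo luminescence (30 min, room temperature) in the same p53RE-bla plates. These plates had been exposed to compounds for 16 h at 37 C.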

[4] = qHTS assay for small molecule disruptors of the mitochondrial membrane potential - cell viability (AID 720634; calls by dose curve;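 also: human HepG2 liver cancer cells; nearly all actives have a fitted effect of over 20% in size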)
Outline: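 Luminescence from CellTiter-Glo (ATP content) gave viability in HepG2 cells, read in the same wells as the MMP dye assay after 1 hr compound exposure at 37 C.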

[5] = qHTS assay to test for compound auto fluorescence at 590 nm (red) in HepG2 cells (AID 720674)
Outline: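 1 hr compound incubation on HepG2 cells, 37 C, 5% CO2; plate read ex 540 nm / em 590 nm; intensities reported as Rose Bengal sodium equivalents.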

[6] = qHTS assay to test for compound auto fluorescence at 535 nm (green) in HepG2 cells (AID 720675)
[7] = qHTS assay to test for compound auto fluorescence at 460 nm (blue) in HEK293 cells (AID 720678)
Outline: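 Auto fluorescence in the blue band was quantified as triamterene equivalency. HEK293 cells were seeded at 2,000/well, dosed after a 4-5 hr attachment, and kept overnight at 37C before the 405/460 nm reading.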

[8] = qHTS assay to test for compound auto fluorescence at 590 nm (red) in HEK293 cells (AID 720679)
Outline: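 Autofluorescence equivalency to Rose Bengal sodium, 540/590nm, in HEK293 cells exposed overnight to 23 nL compound per well.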

[9] = qHTS assay to test for compound auto fluorescence at 535 nm (green) in HEK293 cells (AID 720680)
[10] = qHTS assay to test for compound auto fluorescence at 460 nm (blue) in HEK293 cell free culture (AID 720681)
Outline: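 Blue fluorescence (Ex 405/Em 460 nm, triamterene-equivalent) was read immediately after pin transfer of compound or DMSO into medium (DMEM, 10% FBS) without cells.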

[11] = qHTS assay to test for compound auto fluorescence at 535 nm (green) in HEK293 cell free culture (AID 720682)
Outline: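 Intrinsic compound fluorescence is measured in culture medium containing 10% FBS, with excitation at 485 nm and detection at 535 nm, referenced to fluorescein.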

[12] = qHTS assay to test for compound auto fluorescence at 590 nm (red) in HEK293 cell free culture (AID 720683)
Outline: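 Red-channel autofluorescence of compounds in culture medium (DMEM, 10% FBS), no cells, measured at 540/590 nm. Rose Bengal sodium is the reference fluorophore for equivalence.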

[13] = qHTS assay to test for compound auto fluorescence at 590 nm (red) in HepG2 cell free culture (AID 720684)
Outline: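 Cell-free; medium MEM + 10% FBS; compound or DMSO added by pintool; read Ex 540/Em 590 nm; Rose Bengal sodium as red reference fluorophore.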

[14] = qHTS assay to test for compound auto fluorescence at 460 nm (blue) in HepG2 cell free culture (AID 720685)
Outline: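 Cell-free plates of MEM plus 10% FBS received 23 nL compound or DMSO vehicle; blue-channel (405/460 nm) intensity scored against triamterene as reference fluorophore.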

[15] = qHTS assay to test for compound auto fluorescence at 535 nm (green) in HepG2 cell free culture (AID 720686)
[16] = qHTS assay to test for compound auto fluorescence at 460 nm (blue) in HepG2 cells (AID 720687)
Outline: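 Blue-channel autofluorescence (Ex/Em 405/460 nm, triamterene-equivalent) was measured after 1 hr compound exposure at 37 C, 5% CO2. Cells were HepG2, plated overnight at 37 C in MEM plus 10% FBS.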

[17] = qHTS assay for small molecule disruptors of the mitochondrial membrane potential (AID 720635)
Outline: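 Mitochondrial membrane potential tracked with Mito-MPS dye, red aggregates (ex 540/em 590 nm) against green monomers (ex 490/em 535 nm). Compound treatment 1 hr at 37C, dye 30 min in HepG2.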

[18] = target: Glucocorticoid receptor (Homo sapiens) (UniProt P04150); test: qHTS assay to identify small molecule agonists of the glucocorticoid receptor (GR) signaling pathway (AID 720691; active = well fitted activation curve with a large enough effect in the signal ratio in the repeat runs, not every such curve was filed as active; the % refers to the signal ratio); settings: GR-bla HeLa, beta-lactamase reporter ratio, 18 h; activation: at 62.4 µM (top of the series) unless noted
Glucocorticoid receptor (Homo sapiens), sequence (P04150 whole entry, looked up): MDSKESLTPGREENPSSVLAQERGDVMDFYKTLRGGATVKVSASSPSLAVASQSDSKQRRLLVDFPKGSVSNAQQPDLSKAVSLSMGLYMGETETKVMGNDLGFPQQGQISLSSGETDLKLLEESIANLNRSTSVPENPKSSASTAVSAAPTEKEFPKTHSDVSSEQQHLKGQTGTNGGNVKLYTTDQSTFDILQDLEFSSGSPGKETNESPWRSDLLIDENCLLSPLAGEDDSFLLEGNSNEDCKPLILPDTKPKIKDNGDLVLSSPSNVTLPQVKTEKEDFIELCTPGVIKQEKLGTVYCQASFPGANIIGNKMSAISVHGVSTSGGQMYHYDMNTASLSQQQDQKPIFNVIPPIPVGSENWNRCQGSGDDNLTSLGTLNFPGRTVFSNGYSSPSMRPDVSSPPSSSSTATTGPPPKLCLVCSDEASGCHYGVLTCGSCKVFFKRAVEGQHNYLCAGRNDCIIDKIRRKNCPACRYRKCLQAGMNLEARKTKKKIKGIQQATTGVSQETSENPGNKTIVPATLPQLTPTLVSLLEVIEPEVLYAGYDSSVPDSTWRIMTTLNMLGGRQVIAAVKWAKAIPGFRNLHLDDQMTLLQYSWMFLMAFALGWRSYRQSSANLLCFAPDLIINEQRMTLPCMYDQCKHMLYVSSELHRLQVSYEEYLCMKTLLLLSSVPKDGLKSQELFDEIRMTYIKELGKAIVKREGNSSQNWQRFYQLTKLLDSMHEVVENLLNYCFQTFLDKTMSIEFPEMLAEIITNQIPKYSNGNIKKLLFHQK
Outline: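 HeLa GR-bla reporter line; cells pre-incubated 4 h, compound in DMSO 18 h at 37 C; LiveBLAzer B/G FRET substrate 2 h RT; fluorescence intensity read-out.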

[19] = target: Glucocorticoid receptor (Homo sapiens) (UniProt P04150); test: qHTS assay to identify small molecule antagonists of the glucocorticoid receptor (GR) signaling pathway (AID 720692; active = well fitted inhibition curve with a large enough effect in the signal ratio in the repeat runs, not every such curve was filed as active; the % refers to the signal ratio; also: potency is read from the fitted curve at half-maximal effect)
Outline: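 Read-out: beta-lactamase FRET substrate fluorescence, 2 h at room temperature, in HeLa cells stably carrying a GRE-driven bla reporter. Compounds were co-incubated with 5 nM dexamethasone agonist (final) for 18 h at 37 C.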

SMILES: CCNc1cc(O)ccc1C
- Potency [1]: inactive
- Potency [2]: inactive
- Potency [3]: inactive
- Potency [4]: inactive
- Potency [5]: inactive
- Potency [6]: inactive
- outcome [7]: inactive
- Potency [8]: inactive
- outcome [9]: inactive
- outcome [10]: inactive
- outcome [11]: inactive
- Potency [12]: inactive
- Potency [13]: inactive
- outcome [14]: inactive
- Potency [15]: inactive
- outcome [16]: inactive

SMILES: O=C1OC(CN2CCOCC2)CN1/N=C/c1ccc([N+](=O)[O-])o1 (centres undefined)
- Potency [1]: inactive
- Potency [2]: inactive
- Potency [3]: inactive
- Potency [4]: inactive
- Potency [17]: inactive
- fluorescence, relative to Rose Bengal [5]: -0.0946% [at 18.6 µM]
- fluorescence, % of fluorescein control [6]: -0.0437% [at 18.6 µM]
- fluorescence, % of triamterene [7]: -0.0248% [at 18.6 µM]
- fluorescence, % of fluorescent control [8]: 0.088% [at 18.6 µM]
- fluorescence, % of fluorescein [9]: -0.416% [at 18.6 µM]
- fluorescence, % of fluorescent control [10]: -0.128% [at 18.6 µM]
- activity change [11]: -0.0395% [at 18.6 µM]
- fluorescence, % of fluorescent control [12]: 0.0972% [at 18.6 µM]
- fluorescence, % of Rose Bengal [13]: 0.113% [at 18.6 µM]
- fluorescence, % of fluorescent control [14]: -0.135% [at 18.6 µM]
- fluorescence, % of fluorescein control [15]: -0.14% [at 18.6 µM]
- fluorescence, % of fluorescent control [16]: -0.0405% [at 18.6 µM]
- Potency [18]: inactive
- Potency [19]: inactive

SMILES: CCCCCCCN
- Potency [1]: inactive
- Potency [2]: inactive
- Potency [3]: inactive
- Potency [4]: inactive
- Potency [6]: inactive
- outcome [7]: inactive
- Potency [8]: inactive
- outcome [9]: inactive
- outcome [10]: inactive
- outcome [11]: inactive
- Potency [12]: inactive
- Potency [13]: inactive
- outcome [14]: inactive
- outcome [16]: inactive
- Potency [18]: inactive
- Potency [19]: inactive

SMILES: O=C(Nc1ccc(S(=O)(=O)N2CCOCC2)cc1)c1cc(Cl)ccc1NS(=O)(=O)c1ccc(Cl)s1
- Potency [1]: 26.6 µM (active)
- Potency [2]: inactive
- Potency [3]: 9.44 µM (active)
- Potency [4]: inactive
- Potency [5]: inactive
- Potency [6]: inactive
- outcome [7]: inactive
- Potency [8]: inactive
- outcome [9]: inactive
- outcome [10]: inactive
- outcome [11]: inactive
- Potency [12]: inactive
- Potency [13]: inactive
- outcome [14]: inactive
- Potency [15]: inactive
- outcome [16]: inactive
- Potency [18]: inactive
- Potency [19]: 26.8 µM (active)

SMILES: C=CC1CC2C=CC1C2 (centres undefined)
- Potency [1]: inactive
- Potency [2]: inactive
- Potency [3]: inactive
- Potency [4]: inactive
- Potency [5]: inactive
- Potency [6]: inactive
- outcome [7]: inactive
- Potency [8]: inactive
- outcome [9]: inactive
- outcome [10]: inactive
- outcome [11]: inactive
- Potency [12]: inactive
- Potency [13]: inactive
- outcome [14]: inactive
- outcome [16]: inactive
- Potency [18]: inactive
- Potency [19]: inactive

SMILES: Clc1ccc(Cn2c(CN3CCCC3)nc3ccccc32)cc1
- Potency [1]: inactive
- Potency [2]: inactive
- Potency [3]: inactive
- Potency [4]: inactive
- fluorescence, relative to Rose Bengal [5]: -0.15% [at 18.6 µM]
- fluorescence, % of fluorescein control [6]: 0.097% [at 18.6 µM]
- fluorescence, % of triamterene [7]: 0.123% [at 18.6 µM]
- fluorescence, % of fluorescent control [8]: 0.574% [at 18.6 µM]
- fluorescence, % of fluorescein [9]: 0.026% [at 18.6 µM]
- fluorescence, % of fluorescent control [10]: -0.0089% [at 18.6 µM]
- activity change [11]: -0.0526% [at 18.6 µM]
- fluorescence, % of fluorescent control [12]: 0.147% [at 18.6 µM]
- fluorescence, % of Rose Bengal [13]: -0.0239% [at 18.6 µM]
- fluorescence, % of fluorescent control [14]: 0.0634% [at 18.6 µM]
- fluorescence, % of fluorescein control [15]: -0.0084% [at 18.6 µM]
- fluorescence, % of fluorescent control [16]: 0.0474% [at 18.6 µM]
- Potency [18]: inactive

SMILES: CCOc1ccc(N)c([N+](=O)[O-])c1
- Potency [1]: inactive
- Potency [2]: inactive
- Potency [3]: inactive
- Potency [4]: inactive
- Potency [17]: inactive
- Potency [6]: inactive
- outcome [7]: inactive
- Potency [8]: inactive
- outcome [9]: inactive
- outcome [10]: inactive
- outcome [11]: inactive
- Potency [12]: inactive
- Potency [13]: inactive
- outcome [14]: inactive
- Potency [15]: inactive
- outcome [16]: inactive
